Records with an inconclusive call do not appear. Activity calls are given as the source filed them. Calls come from the whole dose curve; as a rule, active = well fitted cell-killing curve with a large enough effect in the repeat runs; inconclusive = weak or mixed curves; inactive = no such curve, though single readings can be large or run the other way.
Assay: qHTS assay to identify small molecule agonists of the peroxisome proliferator-activated receptor delta (PPARd) signaling pathway - cell viability counter screen (AID 743211); note: nearly all actives have a fitted effect of over 55% in size
Settings: PPARd-bla HEK293H viability, CellTiter-Glo luminescence, 17 h; series mostly up to 62.6 µM
Method in brief: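 Counter screen for cytotoxicity run in parallel with the PPARd reporter screen. Beta-lactamase reporter HEK293H cells exposed to compounds 17 h; ATP-based CellTiter-Glo luminescence quantified viability.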
% is set by controls: 0 for no effect and ±100 for the full control effect.

| Compound | outcome | activity change, negative = cytotoxicity |
| --- | --- | --- |
| CC(C)OC(=O)CCCCC(=O)OC(C)C | inactive | – |
| CC(=O)Nc1ccc(S(=O)(=O)Nc2ccc([N+](=O)[O-])cc2)cc1 | inactive | – |
| Cc1ccc(S(=O)(=O)O)c(C)c1 | inactive | – |
| CCCCNc1ccc(C(=O)OCCN(C)C)cc1 | inactive | – |
| COc1ccc2c(c1)C(=O)N(CCc1ccc(S(=O)(=O)NC(=O)NC3CCCCC3)cc1)C(=O)C2(C)C | inactive | – |
| CCN(C)C(=O)Oc1cccc([C@H](C)N(C)C)c1 | inactive | – |
| CC(C)CCCCOC(=O)c1ccccc1C(=O)OCCCCC(C)C | inactive | – |
| C=C(C)C(=O)OCC(C)(C)COC(=O)C(=C)C | inactive | – |
| CC(=O)Nc1cccc(C)c1 | inactive | – |
| CC(C)(C)c1nnc(NS(=O)(=O)c2ccc(N)cc2)s1 | inactive | – |
| OCCN(CCO)c1cccc(Cl)c1 | inactive | – |
| COc1cc2c(cc1OC)[C@@H]1CC(=O)[C@@H](CC(C)C)CN1CC2 | inactive | – |
| O=C(c1ccc(O)cc1)c1ccc(O)c(O)c1O | inactive | – |
| CCCCNC1CC(C)(C)NC(C)(C)C1 | inactive | – |
| CCO[Si](CCCS)(OCC)OCC | inactive | – |
| CC(CC=O)CCCC(C)(C)O (stereo not drawn) | inactive | – |
| CCCCCCOC(=O)CC | inactive | – |
| O=C(O)CCSSCCC(=O)O | inactive | – |
| O=C1CCCC(=O)O1 | inactive | – |

| Compound | outcome | activity change, negative = cytotoxicity |
| --- | --- | --- |
| CCCCCOC(=O)CCC | inactive | – |
| CCCC/C=C\CCCCCCCCCC=O | inactive | – |
| CCOC(=O)c1ccc(OC(=O)CCCCCN=C(N)N)cc1 | inactive | – |
| C=C(C)C(=O)OCc1ccccc1 | inactive | – |
| COP(=O)(OC)OC(c1ccc(Cl)cc1)P(=O)(OC)OC (stereo not drawn) | inactive | – |
| NS(=O)(=O)c1ccc(NC(=O)CCC(=O)O)cc1 | inactive | – |
| CCCCN | inactive | – |
| CCCCCCOc1ccccc1C(N)=O | inactive | – |
| C=C(C)C(=O)OCCN(CC)CC | inactive | – |
| CCCOC(OCCC)OCCC | inactive | – |
| CCOCCOCCOCC | inactive | – |
| CCc1ccc(C=O)cc1 | inactive | – |
| C[Si](C)=O | – | 1.6% [at 5.95 µM] (inactive) |
| COCCOC(=O)C1=C(C)NC(C)=C(C(=O)OC(C)C)C1c1cccc([N+](=O)[O-])c1 (stereo not drawn) | inactive | – |
| O=C(O)Cc1ccc(Cl)cc1Cl | inactive | – |
| CC(CN)CC(C)(C)CCN (stereo not drawn) | inactive | – |
| NNc1nnc(NN)c2ccccc12 | inactive | – |
| COC(=O)[C@@H]1[C@H]2C[C@H]3c4[nH]c5ccccc5c4CCN3C[C@@H]2CC[C@@H]1O | inactive | – |
| Cc1ccccc1N=O | inactive | – |
